USP2a block = blocks human ubiquitin-specific protease USP2a; Potency, µM (top dose mostly 38.3 µM), without a hit: at the highest dose activity change, negative = inhibition, actives largely listed as inhibitors; USP2 core, Ub-CHOP2 coupled fluorogenic reporter, 485/531; O75604; 330,000 compounds, 0.01% hits; AID 463254;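 also: plate controls were DMSO wells for no effect and full inhibition by NEM control for full effect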
Target sequence (O75604 whole entry, looked up): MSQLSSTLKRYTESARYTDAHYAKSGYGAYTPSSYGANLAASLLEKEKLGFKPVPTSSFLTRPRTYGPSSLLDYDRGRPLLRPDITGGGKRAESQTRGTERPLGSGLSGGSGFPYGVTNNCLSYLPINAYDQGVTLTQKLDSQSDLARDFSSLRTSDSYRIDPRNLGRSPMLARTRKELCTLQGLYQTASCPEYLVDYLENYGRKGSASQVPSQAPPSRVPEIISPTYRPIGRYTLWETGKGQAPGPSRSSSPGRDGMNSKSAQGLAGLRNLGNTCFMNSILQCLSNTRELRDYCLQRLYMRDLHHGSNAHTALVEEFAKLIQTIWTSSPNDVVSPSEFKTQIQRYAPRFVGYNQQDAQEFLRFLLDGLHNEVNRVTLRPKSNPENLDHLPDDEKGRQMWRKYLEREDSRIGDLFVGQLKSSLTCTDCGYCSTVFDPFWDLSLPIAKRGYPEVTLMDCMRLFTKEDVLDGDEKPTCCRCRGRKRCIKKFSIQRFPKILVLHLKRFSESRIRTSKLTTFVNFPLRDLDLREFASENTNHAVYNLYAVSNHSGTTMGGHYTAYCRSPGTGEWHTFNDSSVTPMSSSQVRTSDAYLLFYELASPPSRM
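USP2 core (10nM final) preincubated 30min RT with compound in 20mM Tris-HCl pH 8.0, 2mM CaCl2, 2mM beta-mercaptoethanol, 0.05% CHAPS; 25nM Ub-CHOP2 plus 25nM reporter substrate added, fluorescence (Ex485/Em531) read after 60min.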
USP1-UAF1 inh = blocks the human USP1/UAF1 deubiquitinase complex | O94782 | recombinant USP1/UAF1, Ub-Rhodamine cleavage fluorescence | Potency, µM (series often up to 57.1 µM), inactives show at the top dose activity change, negative = inhibition, hits mostly inhibitors | 390,000 compounds, 0.23% hits | AID 743255; also: % is scaled to controls: 0 for no effect and ±100 for the full control effect; nearly all actives have a fitted effect of over 60% in size
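1 nM enzyme complex + cpd, 15 min RT; start with Ub-Rho 150nM final; kinetic fluorescence ex 480/em 540, 6 reads q60 s. Buffer 50mM HEPES pH 7.8, 0.5mM EDTA, 0.1 mg/ml BSA, 1mM TCEP, 0.01% Tween-20.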
EPAC1 antagonist = blocks human EPAC1 exchange factor; O95398; EPAC1 GEF assay, Rap1b-BODIPY-GDP exchange fluorescence; 360,000 compounds, 0.14% hits; Potency, µM (top dose mostly 115 µM), for the others: at the top dose activity change, negative = inhibition, usual class: inhibitors;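 also: plate controls were vehicle for no effect and positive control for full effect; nearly all actives have a fitted effect of over 50% in size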
EPAC2 antagonist = antagonists of human EPAC2 | Q8WZA2 | EPAC2 GEF exchange of Rap1B-BODIPY-GDP, fluorescence | Potency, µM (highest dose often 114 µM), without a hit: at the top dose activity, negative = inhibition, actives largely listed as inhibitors | 360,000 compounds, 0.18% hits; also: % is scaled to controls: 0 for no effect and ±100 for the full control effect; nearly all actives have a fitted effect of over 45% in size
EPAC2 agonist = EPAC2 (human) agonism | EPAC2 activation, biochemical qHTS; response scale: 100% = 6.5 mM cAMP response | Potency, µM (doses to about 154 µM), for inactives: at the top dose activation, most hits filed as activators | 360,000 compounds, 0.079% hits; also: nearly all actives have a fitted effect of over 50% in size
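Guanine nucleotide exchange by EPAC2 is measured as reduced fluorescence of BODIPY-GDP once it is released from 250 nM Rap1B. Plates are read kinetically for 30 min at room temperature; results are scaled to 6.5 mM cAMP.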
EPAC1 ag = EPAC1 (human) agonism; AID 720707; O95398; 360,000 compounds, 0.073% hits; EPAC1 agonist qHTS, biochemical assay; response scale: 100% = response to 6.5 mM cAMP; Potency, µM (series often up to 154 µM), without a hit: at the top dose activation, hits mostly activators; also: nearly all actives have a fitted effect of over 60% in size
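Nucleotide exchange by EPAC1 (100 nM) on Rap1B–BODIPY-GDP (250 nM) in the presence of 50 uM GDP is tracked fluorescently at 480/540 nm over 30 min. Signals are normalized to a 6.5 mM cAMP control.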
The depositor's hits bear a star. Sampled rows, rich in hits. Any-hit rate of the full collection: about 0.44%. Calls follow the shape of the dose curve; as a rule, active = well fitted curve in the direction sought with a large enough effect; inconclusive = small, poorly fitted or top-dose-only effect, or another doubt; inactive = no such curve, though single readings can be large; an effect the other way counts as inactive or inconclusive. Potency is read from the fitted curve at half-maximal effect.

N#C/C(=C\c1ccc(-c2ccccc2C(=O)O)o1)c1nc2ccccc2[nH]1 was read as USP2a block 5.7%, USP1-UAF1 inh inconclusive, EPAC1 antagonist 5.0%, EPAC2 antagonist -5.3%, EPAC2 agonist 11.5% and EPAC1 ag 24.3%.
`CC(C)=CCC/C(C)=C/Cc1c(O)ccc(C(=O)/C=C/c2ccc(O)cc2)c1O` gave USP2a block -2.2%, USP1-UAF1 inh -21.6%, EPAC1 antagonist -18.4%, EPAC2 antagonist 1.4%, EPAC2 agonist -1.1% and EPAC1 ag 7.4%.
For O=C1C=C(Nc2ccccc2)c2ccccc2C1=O the results were USP2a block 0.8%, USP1-UAF1 inh 12.6µM*, EPAC1 antagonist -9.5%, EPAC2 antagonist -0.6%, EPAC2 agonist -13.9% and EPAC1 ag -6.0%.
C=CCn1c(=O)/c(=C/c2ccc(C)o2)s/c1=C(/C#N)C(=O)c1ccccc1 was read as USP2a block 0.4%, USP1-UAF1 inh inconclusive, EPAC1 antagonist 4.4%, EPAC2 antagonist 58.5%, EPAC2 agonist 100µM* and EPAC1 ag 6.8%.
Screening CCc1nc2c(OCc3ccc(OC)cc3)cccn2c1N(C)C(=O)c1ccc(OC)cc1 returned EPAC1 antagonist 7.3%, EPAC2 antagonist inconclusive, EPAC2 agonist 15.9% and EPAC1 ag 4.0%.
For Cc1cc(C)cc(N=Cc2ccc([N+](=O)[O-])s2)c1 the results were USP2a block 3.4%, USP1-UAF1 inh 12.6µM*, EPAC1 antagonist inconclusive, EPAC2 antagonist -3.5%, EPAC2 agonist 6.5% and EPAC1 ag -0.3%.
`CCOC1(c2ccccc2)OC(=O)c2ccccc21` (stereo not given) gave USP2a block 0.8%, USP1-UAF1 inh -20.5%, EPAC1 antagonist -0.7%, EPAC2 antagonist inconclusive, EPAC2 agonist 11.9% and EPAC1 ag 8.2%.
For N=C1C(c2nc3ccccc3c(=O)[nH]2)=C(O)CN1CCc1ccccc1 the results were USP2a block 0.794µM*, USP1-UAF1 inh -26.5%, EPAC1 antagonist -1.3%, EPAC2 antagonist 2.5%, EPAC2 agonist 9.1% and EPAC1 ag -1.9%.
`Cc1ccccc1-c1ccnc2c(-c3ccc(F)cc3)c(C)nn12` gave USP1-UAF1 inh -7.8%.
For COc1cc(CCc2ccccc2)c(C(=O)O)c(O)c1C/C=C(/C)CCC=C(C)C the results were USP2a block -16.9%, USP1-UAF1 inh inconclusive, EPAC1 antagonist 50.1µM*, EPAC2 antagonist inconclusive, EPAC2 agonist -12.6% and EPAC1 ag -15.9%.
Screening Oc1c(Br)cc(Br)cc1CNc1cccc2cccnc12 returned USP2a block -3.3%, USP1-UAF1 inh inconclusive, EPAC1 antagonist -26.5%, EPAC2 antagonist 11.2µM*, EPAC2 agonist 2.2% and EPAC1 ag 15.0%.
Screening COc1ccc(S(=O)(=O)c2cn(C)c3cc(N4CCCCCC4)c(F)cc3c2=O)cc1 returned USP1-UAF1 inh 0.0%.
Cc1ccc(Cn2c(CNC(=O)c3ccccc3Br)nc3cccnc32)cc1 was read as USP1-UAF1 inh -18.7%.
CCOC(=O)c1ccc(NC(=O)CC(=O)Nc2ccc3nc4n(c(=O)c3c2)CCCCC4)cc1 was read as USP1-UAF1 inh -17.0%.
CCCCCc1c2c(cc(O)c1C(=O)O)OC(=O)c1cc(C(=O)CCCC)c(OC)cc1O2 was read as USP2a block 0.1%, USP1-UAF1 inh -24.0%, EPAC1 antagonist 50.1µM*, EPAC2 antagonist inconclusive, EPAC2 agonist 4.4% and EPAC1 ag -32.1%.
For Cc1ccccc1C(=O)Nc1cccc(NC(=O)c2ccc(C(C)(C)C)cc2)c1 the results were USP1-UAF1 inh -24.4%.
